About 3,900 (1.3%) of roughly 310,000 compounds were called active.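 The calls were made as follows: active = calcium-response B-score plate-corrected more than 3 library SD below zero, starting fluorescence within 5 deviations, no agonist response on first addition; inactive = the rest.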 Only a selection was taken, and actives are over-represented in it overall.
Target: Mas-related G-protein coupled receptor member X1 (Homo sapiens) (UniProt Q96LB2)
Experiment: blockade of BAM8-22-evoked MrgX1 calcium response – HEK293 cells, Fluo-4 calcium flux, primary screen (AID 588676);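 as to B-score: peak minus trough fluorescence over baseline after final BAM8-22 challenge near maximal dose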
Conditions: Fluo-4, BAM8-22 antagonism, at 10 µM; hits give low values

Chain of Mas-related G-protein coupled receptor member X1 (Homo sapiens) (Q96LB2 whole entry, looked up): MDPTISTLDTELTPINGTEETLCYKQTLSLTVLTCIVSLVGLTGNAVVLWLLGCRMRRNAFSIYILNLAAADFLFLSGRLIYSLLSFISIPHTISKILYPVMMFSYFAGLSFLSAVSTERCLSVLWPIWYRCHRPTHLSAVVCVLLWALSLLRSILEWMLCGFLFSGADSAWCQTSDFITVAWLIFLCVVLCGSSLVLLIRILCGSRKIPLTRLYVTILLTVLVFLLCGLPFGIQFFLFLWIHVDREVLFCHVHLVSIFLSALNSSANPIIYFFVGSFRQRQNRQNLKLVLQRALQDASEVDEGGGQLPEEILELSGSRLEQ

B-score, inactive:
O=C(NCCCN1CCCC1=O)c1ccc(S(=O)(=O)Nc2ccccc2)cc1, O=C(NC1CCCC1)C(c1ccccn1)N(C(=O)c1csnn1)C1CCCC1 (stereo not drawn), O=C(NCc1ccccn1)c1ccc2nc(-c3ccco3)c(-c3ccco3)nc2c1, O=C(CN1CCN(c2ccc(O)cc2)CC1)Nc1ccc(-c2ccccc2)cc1, C/C(=N/O)c1ccc(N2C(=O)C3C4C=CC(C3C2=O)C2C3C(=O)N(c5ccc(/C(C)=N/O)cc5)C(=O)C3C42)cc1 (stereo not drawn), Cc1cc(C)n(C(=O)c2ccc(C)c(S(=O)(=O)N3CCOCC3)c2)n1, CCOc1ccc(C)cc1S(=O)(=O)NC1CCCCCC1, CCOC(=O)c1c(NC(=O)CCl)sc(C(=O)N(CC)CC)c1C, S=C(NCc1ccco1)Nc1ccc2c(c1)OCCO2, C#C[C@]1(O)CC[C@H]2[C@@H]3CCC4=CC(=O)CC[C@@H]4[C@H]3CC[C@@]21CC, COc1ccc(N2CCN(C(=O)c3cn(C)c4ccc(S(=O)(=O)N5CCOCC5)cc4c3=O)CC2)cc1, Cc1ccc(Nc2cc(C)nc3c(C)ccc([N+](=O)[O-])c23)cc1, Cn1cnnc1SCC(=O)NNC(=O)COc1ccc(Br)cc1, COc1cc2ccccc2cc1C(=O)N(CCN(C)C)c1nc2c(F)cccc2s1, CCOC(=O)N1CCN(S(=O)(=O)c2ccc(OC)cc2)CC1, O=[N+]([O-])c1ccc(NCCCN2CCOCC2)c(Cl)c1, O=C(CN1CCSCC1)N/N=C/c1ccc(Cl)cc1, O=C(Nc1ccc(F)c([N+](=O)[O-])c1)C1CC(=O)N(Cc2ccccc2)C1 (stereo not drawn), Cc1cccc(NC(=O)Cc2ccc(Br)cc2)n1, COCCn1c(C)cc(C(=O)COC(=O)/C=C/c2cccc(OC)c2)c1C, Cc1cc(NC(=O)CSC2=NS(=O)(=O)c3cc(Cl)ccc3N2)no1, O=C(CSc1nc2nccnc2c(=O)n1Cc1cccs1)Nc1ccccc1F, Cc1c(S(=O)(=O)NC(C)c2ccccc2)c(=O)n(C)c(=O)n1C (stereo not drawn)

B-score, active:
O=C(COC(=O)c1ncc(Cl)c(Cl)c1Cl)NNC(=O)c1ccccc1 -4.63, S=C(NCc1ccc(Cl)cc1)NC12CC3CC(CC(C3)C1)C2 -5.44, Cc1ccc(Cc2cnc(N)s2)o1 -6.78, c1ccc(-c2[nH]ncc2-c2nc3ccccc3[nH]2)cc1 -5.86, CN(C)S(=O)(=O)c1cccc(NC(=S)N/N=C/C(=O)c2ccccc2)c1 -6.77

— PubChem BioAssay AID588676 (Johns Hopkins Ion Channel Center, 2011)
